# MITF inh: human MITF inhibition, primary screen | inhibition, % at 2.6 µM | O75030 | AlphaScreen MITF homodimerization, bead proximity signal | AID 1259374 | actives 0.91% (n = 650,000); in the data active = inhibition above about 50%
# FBW7 act: human FBW7 E3 ligase activation, primary screen; Q969H0; AlphaScreen FBW7–phospho-cyclin E peptide binding, activator screen; normalized activity (activation), % at 26.1 µM; actives 0.13% (n = 650,000); in the data active = normalized activity above about 1.9%;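 also: purified mutant Fbw7 with reduced substrate affinity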
# TEAD-YAP inh: TEAD-YAP interaction inhibition. HEK-TIYL cells, TEAD-Gal4/YAP UAS-luciferase luminescence. inhibition, % at 9.12 µM. actives 1.4% (n = 640,000). AID 1259422; in the data active = inhibition above about 32%
# GPR151 activ: human GPR151 activation; activation, % at 11.2 µM; PathHunter beta-arrestin GPR151 cells, luminescence; actives 1% (n = 650,000); Q8TDV0; in the data active = activation above about 4.9%
# Target sequence (Q8TDV0 whole entry, looked up): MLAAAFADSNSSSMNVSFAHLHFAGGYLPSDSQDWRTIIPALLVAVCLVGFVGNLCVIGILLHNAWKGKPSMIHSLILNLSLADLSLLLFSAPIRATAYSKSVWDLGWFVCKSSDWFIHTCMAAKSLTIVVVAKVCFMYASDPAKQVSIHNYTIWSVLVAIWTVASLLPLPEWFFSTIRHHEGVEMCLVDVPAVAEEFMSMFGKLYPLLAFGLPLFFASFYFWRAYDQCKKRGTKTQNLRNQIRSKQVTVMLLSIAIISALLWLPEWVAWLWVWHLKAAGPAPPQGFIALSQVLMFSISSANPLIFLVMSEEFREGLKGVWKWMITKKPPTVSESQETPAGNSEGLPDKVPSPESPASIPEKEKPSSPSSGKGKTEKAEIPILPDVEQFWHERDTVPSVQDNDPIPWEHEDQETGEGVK
# Numbers stand for hits; i = inactive. An excerpt weighted towards active compounds, which were near 3.5% of everything screened.
SMILES,MITF inh,FBW7 act,TEAD-YAP inh,GPR151 activ
COc1cc(C(c2cc(Cl)c3cccnc3c2O)N2CCCC2)cc(OC)c1OC (centres undefined),i,i,i,i
Cc1ccc2sc(-c3ccc(NC(=O)C(C)(C)C)cc3)nc2c1,i,i,37,i
COc1ccc2nc3c(cc2c1)c(N)nn3C(=O)c1ccc(F)cc1,i,i,36.2,i
Cc1cc(C)c(C)c(OCCNC(C)(C)C)c1,i,i,i,i
COC(=O)CSC1=C(C#N)C(c2ccc(Cl)cc2)CC(=O)N1 (centres undefined),i,i,i,i
Cc1ccc(-c2c(NC3CCCC3)c(=O)c2=O)cc1C,i,i,32,i
COc1ccc(/C=C\c2nc(O)c([N+](=O)[O-])c(=O)[nH]2)cc1O,i,i,i,i
CC1=NN(c2ccc([N+](=O)[O-])cc2)C(=O)/C1=C\c1ccc(C)o1,80.6,i,i,i
O=C1C(=O)N(c2ccc(Cl)cc2)C(c2ccccc2)=C1C(c1ccccc1)c1ccccc1,i,i,i,i
COc1ccc(CC(=O)Nc2nccs2)cc1OC,i,i,i,i
CN(C)S(=O)(=O)Nc1ccc(OCc2ccccc2)cc1,i,1.9,i,i
Cc1cc(Cl)ccc1OCC(=O)Nc1nccs1,i,i,65,i
COc1ccc(-c2cnc3ccc(NCc4cccs4)nn23)cc1OC,i,i,i,i
CC(C)CC(C(=O)O)N1C(=O)/C(=C\c2ccco2)SC1=S (centres undefined),58,i,i,i
CCN1C=CC(=C2C(=O)c3ccccc3C2=O)C=C1,i,i,95.3,i
Cc1cccc(NC(c2ccc3c(c2)OCO3)c2ccc3cccnc3c2O)n1 (centres undefined),i,i,80,i
Cc1ccc(N=c2c([N+](=O)[O-])nn(-c3cccc(C)c3)n2O)cc1,i,i,i,i
FC(F)(F)c1ccccc1CN1CCN(Cc2ccc(Cl)cc2)CC1,i,i,i,i
COc1ccccc1-c1cnc2c(NC3CCC(O)CC3)nccn12 (centres undefined),i,i,50,i
O=C(Cn1ncc2ccccc21)Nc1ccccc1Br,i,i,i,i
COc1ccc(OC)c(NC(=O)c2c(Cl)nc(Cl)c(Cl)c2Cl)c1,i,i,64.4,i
CCOC(=O)/C(C#N)=C1/C=Cc2cc(C)ccc2N1CC,i,i,i,i
COc1ccc(CCNc2cc(-c3ccccc3)nc(N)n2)cc1,i,i,42,i
COc1ccccc1NC(=O)C1=C(C)Nc2ncnn2C1c1cccc(F)c1 (centres undefined),i,i,i,i
CCCCN1C(=O)C(NC(=O)c2ccccc2OC)(C(F)(F)F)C(C(=O)OC)=C1C (centres undefined),i,i,i,i
SMILES,MITF inh,FBW7 act,TEAD-YAP inh,GPR151 activ
c1ccc(CNc2ncnc3ccccc23)cc1,i,i,51,i
COc1ccc2cc3c(N)nn(C(=O)c4ccccc4F)c3nc2c1,i,i,55.0,i
CSc1nc2ccc(NC(=O)COc3cccc(F)c3)cc2s1,i,i,i,i
COc1ccc2c(c1)c1c(n2Cc2ccccc2)CCCC1,i,i,i,i
COc1ccc(C2=NN(C(=O)c3cc(OC)c(OC)c(OC)c3)C(c3cccc([N+](=O)[O-])c3)C2)cc1OC (centres undefined),i,i,37,i
COc1cccc(/C=N/NC(=O)C(=O)NCc2cccnc2)c1O,61,i,i,i
O=S(=O)(c1ccc(F)cc1)N1CCc2ccccc21,i,i,i,i
O=C(O)C1CCC(CN(Cc2cccc(Br)c2)C(=S)Nc2ccccc2F)CC1 (centres undefined),i,i,i,i
CCOc1ccccc1NC(=O)C(C)Oc1ccc(OC)cc1 (centres undefined),i,i,48,i
Cc1ccc(NC(=O)Cn2cnc3sc(C(=O)N(C)Cc4ccccc4)c(C)c3c2=O)cc1Cl,i,i,i,i
Nc1ccc2oc(-c3ccc4nc[nH]c4c3)nc2c1,i,i,61,i
O=C(Nc1cccc(C(F)(F)F)c1)c1ccc([N+](=O)[O-])o1,i,i,36,i
CCn1c(-c2ccc(Cl)cc2)csc1=Nc1ccc(NC(C)=O)cc1,i,i,79.6,i
CCOc1ccc(Nc2nc(-c3c(C)nc4ncccn34)cs2)cc1,i,i,58,i
O=C(Nc1nnc(C23CC4CC(CC(C4)C2)C3)s1)c1cccs1,i,i,33,i
COc1ccc(NC(=O)N2CCCC2)cc1OC,i,i,i,i
O=C(N1CCOCC1)N1CCN(S(=O)(=O)N2CCCC2)CC1,i,i,i,i
c1ccc(N2CCN(c3nc(NCCN4CCOCC4)c4ncn(-c5ccsc5)c4n3)CC2)nc1,i,i,57,i
COC(=O)c1ccccc1NC(=O)N1CCN(C(=O)C2CCCO2)CC1 (centres undefined),i,i,i,i
c1ccc2[nH]c(CNc3nc(N4CCC(N5CCOCC5)CC4)nc4c3ncn4-c3ccsc3)nc2c1,i,i,54,i
COc1ccc(N2C(N)=C(C#N)C(c3ccc(OC)c(OC)c3)C3=C2CCCC3=O)cc1 (centres undefined),i,i,62,i
CN(Cc1ccccc1)c1ccnc2c(-c3cccc(O)c3)cnn12,i,i,90.4,i
O=C(c1cc(-c2cccs2)[nH]n1)N1CCN(c2ccccc2F)CC1,i,i,i,i
O=c1nc(N/N=C/C=C/c2ccccc2)cn[nH]1,i,i,50,i
CCc1c(C)sc(NC(NC(=O)C(C)C)(C(F)(F)F)C(F)(F)F)c1C#N,i,i,i,i
SMILES,MITF inh,FBW7 act,TEAD-YAP inh,GPR151 activ
COC(=O)C1=C(C)NC(S)=C(C#N)C1c1cccs1 (centres undefined),i,i,i,i
Cc1ccc(-c2c(Nc3ccccc3C)c(=O)c2=O)cc1,i,i,48.6,i
COc1ccc(C2C(C(=O)OC(C)C)=C(C)Nc3nnnn32)cc1 (centres undefined),i,i,i,i
CC1=CC2=NC(=O)/C(=C\C=C\c3ccccc3)C(=N)N2O1,i,i,i,i
Cc1cc(NC(=O)CCCC(=O)c2ccccc2)n[nH]1,i,i,47,i
CCC(C)Nc1c(-c2ccc(C)cc2)c(=O)c1=O (centres undefined),i,i,i,i
CC(C)C(=O)NC(c1ccccc1)c1ccc2cccnc2c1O (centres undefined),i,i,90,i
Cc1ncn(-c2ccc(Nc3nccc(-c4ccc(C#N)c(N5CCC(O)CC5)c4)n3)cc2)n1,i,i,69,i
O=C(NCC1CCC2(CCN(Cc3ccc4ncccc4c3)CC2)O1)C1CCCO1 (centres undefined),i,2.1,i,i
CCn1nnc(NC(=O)c2ccc(OC)c([N+](=O)[O-])c2)n1,i,i,i,i
CC(=O)c1[nH]c(C)c(C(=O)Nc2ccc(C)cc2Br)c1C,i,i,i,i
O=C(CCc1nnc(Cc2c[nH]c3ccccc23)o1)NCCn1ccc2ccccc21,i,2.3,i,i
O=C(O)COc1ccc(NC(=O)COc2ccc(Cl)cc2)cc1,i,i,i,i
Cc1ccc2c(NC(=O)C3CCCCC3)noc2n1,i,i,i,i
O=C(/C=C/Nc1ccccc1Br)c1ccccc1,i,i,83,i
COc1ccccc1CN1CCN(S(=O)(=O)c2ccccc2[N+](=O)[O-])CC1,i,i,i,i

# From PubChem BioAssay
